In PubChem BioAssay (NCI) one finds growth inhibition data, which are given here for ten molecules.

About 79,000 compounds went through this panel and 15% of them were active in at least one assay; those are over-represented in the sample as a whole. Values without a mark were called inactive. Active and inactive are the calls of the source. Cut-off read from the data, not from the text of the source: active = growth inhibition above about 70%; inactive = the rest.

Assay [1] can be described thus: NCI Yeast Anticancer Drug Screen. Data for the rad50 strain (AID 155).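 Note: 0% = growth of vehicle-only cultures of the same strain.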 To be noted: S. cerevisiae rad50 strain growth inhibition, hits give high values. In short, it runs like this: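 Cells are treated with compound, grown, and their growth is then scored against vehicle-only cultures of the same repair-deficient yeast strain.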
The nature of assay [2]: NCI Yeast Anticancer Drug Screen. Data for the mec2-1 strain (AID 157). To be noted: S. cerevisiae mec2-1 strain, hits give high values. Summed up:
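Readout is yeast growth inhibition, normalised to vehicle-treated controls, in the mec2-1 strain exposed to compound.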

Assay [3] can be described thus: NCI Yeast Anticancer Drug Screen. Data for the sgs1 mgt1 strain (AID 161).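 Note: 0% = growth of cultures given vehicle only.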 To be noted: S. cerevisiae sgs1 mgt1 strain, hits give high values. Summed up: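 Compounds are added to genetically altered yeast, and growth is compared with cultures given vehicle alone to give percent inhibition.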
Assay [4] in a line: NCI Yeast Anticancer Drug Screen. Data for the cln2 rad14 strain (AID 165).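 Note: 0% = growth equal to vehicle treated cultures.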 Particulars: S. cerevisiae cln2 rad14 strain, hits give high values. In short, it runs like this: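 Relative to vehicle controls, growth inhibition of compound-treated cln2 rad14 yeast was recorded.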
A short description of assay [5]: NCI Yeast Anticancer Drug Screen. Data for the bub3 strain (AID 167). To be noted: S. cerevisiae bub3 mutant strain, hits give high values. In short, it runs like this:
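Part of a panel of yeast mutants defective in DNA damage repair or cell cycle regulation. Each strain is grown with compound, and inhibition is calculated relative to solvent-treated cultures.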

The nature of assay [6]: NCI Yeast Anticancer Drug Screen. Data for the mlh1 rad18 strain (AID 175). Particulars: S. cerevisiae mlh1 rad18 strain growth inhibition, hits give high values. In short, it runs like this:
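Test agents were incubated with a yeast strain of defined genotype (DNA damage repair defect). Inhibition of growth was derived by comparison with vehicle-exposed cultures.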

Where [7] appears, read: at 5.0 µM (retest, dose inferred, filed as 0.5).
Setting [8] is: at 50.0 µM (retest, dose inferred, filed as 5.0).

Take `Clc1ccc(SSN2CCOCC2)cc1`: the growth inhibition in assay [1] (setting [7]) is 7%; in assay [1] (setting [8]) it was 84% (active); in assay [1] (at 50.0 µM), 98.5% (active); in assay [2] (setting [7]), -2%; in assay [2] (setting [8]) it was 80% (active); in assay [2] (at 50.0 µM), 98.9% (active). The growth inhibition in assay [3] (setting [7]) was 1%; in assay [3] (setting [8]), 98% (active); in assay [3] (at 50.0 µM), 98.9% (active); in assay [4] (setting [7]), -2%; in assay [4] (setting [8]), 40%; in assay [4] (at 50.0 µM), 61.3%. The growth inhibition in assay [5] (setting [7]) is 4%; in assay [5] (setting [8]) it was 92% (active); in assay [5] (at 50.0 µM), 98.5% (active); in assay [6] (setting [7]), 0%; in assay [6] (setting [8]) it was 96% (active); in assay [6] (at 50.0 µM), 97.2% (active).
For the molecule `Cc1oc2c(c1C(=O)c1ccccc1)C(=O)c1ccccc1C2=O`, the growth inhibition in assay [1] (setting [7]) was 33%; in assay [1] (setting [8]), 99% (active); in assay [1] (at 50.0 µM), 88.2% (active); in assay [2] (setting [7]), 19%; in assay [2] (setting [8]), 99% (active); in assay [2] (at 50.0 µM), 92.7% (active). Further, the growth inhibition in assay [3] (setting [7]) is 31%; in assay [3] (setting [8]), 99% (active); in assay [3] (at 50.0 µM), 93.2% (active); in assay [4] (setting [7]) it was 22%; in assay [4] (setting [8]), 98% (active); in assay [4] (at 50.0 µM) it was 92.8% (active). Besides, the growth inhibition in assay [5] (setting [7]) was 39%; in assay [5] (setting [8]), 99% (active); in assay [5] (at 50.0 µM), 91.7% (active); in assay [6] (setting [7]), 25%; in assay [6] (setting [8]) it was 99% (active); in assay [6] (at 50.0 µM), 82% (active).
With `O=C1OC(c2ccc(O)cc2)Sc2ccccc21` (stereo not given), the growth inhibition is 6% in assay [1] (setting [7]); 66% in assay [1] (setting [8]); 81.1% (active) in assay [1] (at 50.0 µM); 38% in assay [2] (setting [7]); 83% (active) in assay [2] (setting [8]); 74.2% (active) in assay [2] (at 50.0 µM). Further, the growth inhibition in assay [3] (setting [7]) was -43%; in assay [3] (setting [8]) it was 40%; in assay [3] (at 50.0 µM), 49.8%; in assay [4] (setting [7]) it was 3%; in assay [4] (setting [8]), 24%; in assay [4] (at 50.0 µM) it was -22.5%. Further, the growth inhibition in assay [5] (setting [7]) was -1%; in assay [5] (setting [8]), 29%; in assay [5] (at 50.0 µM), 3.9%; in assay [6] (setting [7]) it was 8%; in assay [6] (setting [8]) it was 56%; in assay [6] (at 50.0 µM), 40%.
Turning to `Clc1ccc2ccc3cccnc3c2n1`, the growth inhibition in assay [1] (setting [7]) was 9%; in assay [1] (setting [8]), 95% (active); in assay [1] (at 50.0 µM), -38.5%; in assay [2] (setting [7]), 7%; in assay [2] (setting [8]), 97% (active); in assay [2] (at 50.0 µM) it was -9.5%. Further, the growth inhibition in assay [3] (setting [7]) is 0%; in assay [3] (setting [8]), 86% (active); in assay [3] (at 50.0 µM), -13.2%; in assay [4] (setting [7]), -4%; in assay [4] (setting [8]) it was 92% (active); in assay [4] (at 50.0 µM), 7.9%. Moreover, the growth inhibition in assay [5] (setting [7]) was -7%; in assay [5] (setting [8]), 98% (active); in assay [5] (at 50.0 µM) it was 20.4%; in assay [6] (setting [7]) it was 3%; in assay [6] (setting [8]), 94% (active); in assay [6] (at 50.0 µM), -25.1%.
With `COC(=O)c1ccc(CSc2ccc(OC)cc2)cc1`, the growth inhibition in assay [1] (setting [7]) was 16%; in assay [1] (setting [8]), 84% (active); in assay [1] (at 50.0 µM), 88.5% (active); in assay [2] (setting [7]), -14%; in assay [2] (setting [8]) it was 75% (active); in assay [2] (at 50.0 µM), 83.2% (active). Moreover, the growth inhibition in assay [3] (setting [7]) was 8%; in assay [3] (setting [8]), 92% (active); in assay [3] (at 50.0 µM) it was 88.3% (active); in assay [4] (setting [7]), 2%; in assay [4] (setting [8]), 83% (active); in assay [4] (at 50.0 µM) it was 80.9% (active). Also, the growth inhibition in assay [5] (setting [7]) is 1%; in assay [5] (setting [8]), 80% (active); in assay [5] (at 50.0 µM), 85.2% (active); in assay [6] (setting [7]), -21%; in assay [6] (setting [8]), 91% (active); in assay [6] (at 50.0 µM), 85.3% (active).
As for `O/N=C(/Cc1nc2cc(Cl)c(Cl)cc2nc1C/C(=N/O)c1ccncc1)c1ccncc1`, the growth inhibition in assay [1] (setting [7]) was 5%; in assay [1] (setting [8]), 65%; in assay [1] (at 50.0 µM), 82.2% (active); in assay [2] (setting [7]) it was 11%; in assay [2] (setting [8]) it was 77% (active); in assay [2] (at 50.0 µM), 87.6% (active). For the same molecule, the growth inhibition in assay [3] (setting [7]) is 4%; in assay [3] (setting [8]), 55%; in assay [3] (at 50.0 µM) it was 79% (active); in assay [4] (setting [7]), 6%; in assay [4] (setting [8]), 68%; in assay [4] (at 50.0 µM) it was 84.5% (active). The growth inhibition is 5% in assay [5] (setting [7]); 77% (active) in assay [5] (setting [8]); 74% (active) in assay [5] (at 50.0 µM); 1% in assay [6] (setting [7]); 47% in assay [6] (setting [8]); 89.5% (active) in assay [6] (at 50.0 µM).
For the molecule `COC(=O)CCCCCOS(=O)(=O)c1ccc(C)cc1`, the growth inhibition in assay [1] (setting [7]) was 1%; in assay [1] (setting [8]) it was -5%; in assay [1] (at 50.0 µM), 26.9%; in assay [2] (setting [7]) it was -3%; in assay [2] (setting [8]) it was -5%; in assay [2] (at 50.0 µM), 16.2%. Further, the growth inhibition is -4% in assay [3] (setting [7]); -3% in assay [3] (setting [8]); 21.9% in assay [3] (at 50.0 µM); -3% in assay [4] (setting [7]); -14% in assay [4] (setting [8]); 84.2% (active) in assay [4] (at 50.0 µM). In addition, the growth inhibition is -1% in assay [5] (setting [7]); -5% in assay [5] (setting [8]); 1.05% in assay [5] (at 50.0 µM); -5% in assay [6] (setting [7]); -8% in assay [6] (setting [8]); 0.7% in assay [6] (at 50.0 µM).
For `O=C(O)c1ccc2c(Br)ccc3c2c1CC3`, the growth inhibition in assay [1] (setting [7]) is 13%; in assay [1] (setting [8]), 8%; in assay [1] (at 50.0 µM) it was 77.3% (active); in assay [2] (setting [7]), -13%; in assay [2] (setting [8]) it was 25%; in assay [2] (at 50.0 µM), 56.1%. The growth inhibition is -6% in assay [3] (setting [7]); 16% in assay [3] (setting [8]); 73.5% (active) in assay [3] (at 50.0 µM); -8% in assay [4] (setting [7]); -1% in assay [4] (setting [8]); 18.1% in assay [4] (at 50.0 µM). Besides, the growth inhibition was -2% in assay [5] (setting [7]); 20% in assay [5] (setting [8]); 8.05% in assay [5] (at 50.0 µM); 34% in assay [6] (setting [7]); 35% in assay [6] (setting [8]); 68.6% in assay [6] (at 50.0 µM).
`Cc1ccccc1Sc1ncnc2ccccc12`: the growth inhibition in assay [1] (setting [7]) is 2%; in assay [1] (setting [8]), 34%; in assay [1] (at 50.0 µM), 85.5% (active); in assay [2] (setting [7]), 3%; in assay [2] (setting [8]), 49%; in assay [2] (at 50.0 µM) it was 73.8% (active). In addition, the growth inhibition in assay [3] (setting [7]) is -13%; in assay [3] (setting [8]) it was 70% (active); in assay [3] (at 50.0 µM), 55.5%; in assay [4] (setting [7]) it was 1%; in assay [4] (setting [8]) it was -1%; in assay [4] (at 50.0 µM), 5.45%. Also, the growth inhibition in assay [5] (setting [7]) is -5%; in assay [5] (setting [8]), 7%; in assay [5] (at 50.0 µM), 37.6%; in assay [6] (setting [7]) it was -7%; in assay [6] (setting [8]), 48%; in assay [6] (at 50.0 µM), 70.9% (active).
With `CC(C)(C)N=C=NC(c1ccccc1)(c1ccccc1)c1ccccc1`, the growth inhibition in assay [1] (setting [7]) is -3%; in assay [1] (setting [8]) it was -21%; in assay [1] (at 50.0 µM), -1.9%; in assay [2] (setting [7]), -9%; in assay [2] (setting [8]), -7%; in assay [2] (at 50.0 µM), -6.1%. In addition, the growth inhibition was -6% in assay [3] (setting [7]); -24% in assay [3] (setting [8]); 2.45% in assay [3] (at 50.0 µM); -1% in assay [4] (setting [7]); -18% in assay [4] (setting [8]); 42.5% in assay [4] (at 50.0 µM). The growth inhibition in assay [5] (setting [7]) is -6%; in assay [5] (setting [8]), -22%; in assay [5] (at 50.0 µM) it was 4.5%; in assay [6] (setting [7]) it was 11%; in assay [6] (setting [8]), 1%; in assay [6] (at 50.0 µM), -3.25%.
